Screening results (PubChem BioAssay)
This is a sample that favours compounds with a hit; in the whole collection about 18% have one here.
DT40 TDP1 CPT = DT40-hTDP1 cell growth loss with CPT; chicken DT40 Tdp1-/-;hTDP1 cells + 20 nM CPT, ATP luminescence, 48 h; Potency, µM (series often up to 46.2 µM), for inactives: top-dose activity change, negative = growth inhibition, actives largely listed as inhibitors; actives 12% (n = 420,000); AID 686979; also: potency is read from the fitted curve at half-maximal effect; % is scaled to controls: 0 for no effect and ±100 for the full control effect; nearly all actives have a fitted effect of over 55% in size
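Cell growth measured by CellTiter-Glo luminescence after a minimum 48 h, 37 C compound exposure with 20 nM CPT in Tdp1-knockout DT40 cells stably expressing hTDP1, seeded 400/well; qHTS titration format.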
HepG2 viability = counter-screen for TGF-b inhibitors: cytotoxicity in HepG2 cells; actives 0.76% (n = 410,000); HepG2 CAGA-GFP viability, ATP luminescence, 18 h; Potency, µM (top dose mostly 46.1 µM), without a hit: at the top dose activity change, negative = cytotoxicity, most hits filed as cytotoxic; also: potency is read from the fitted curve at half-maximal effect
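CellTiter-Glo luminescence gave cytotoxicity after 18 hours at 37 degrees C. The cells were HepG2 CAGA-GFP in 1% FBS DMEM, stimulated with 500 pg/mL TGF-beta after compound addition. %Activity was normalised to no-cell wells (complete cell-killing) and DMSO (no toxicity), and curves were fitted and classified.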
TDP1 cell noCPT = qHTS for Inhibitors of human tyrosyl-DNA phosphodiesterase 1 (TDP1): qHTS in cells in absence of CPT; AID 686978, 2013; Potency, µM (top dose mostly 46.2 µM), for the others: at the top dose activity change, negative = growth inhibition, hits mostly inhibitors; DT40 Tdp1-/- hTDP1 cells, no CPT, ATP luminescence, 48 h; actives 15% (n = 420,000); also: potency is read from the fitted curve at half-maximal effect; % is scaled to controls: 0 for no effect and ±100 for the full control effect; nearly all actives have a fitted effect of over 55% in size
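Growth kinetics read by CellTiter-Glo luminescence after ≥48 hr at 37 °C. Cells: DT40 Tdp1-/- stably carrying human TDP1, 400 per well, compound exposure in the absence of CPT (DMSO vehicle).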
IL-1B inflam inh = inhibitors of inflammasome signaling (IL-1 beta secretion); AID 743279; THP-1 LPS/ATP IL-1B secretion, AlphaLISA, 16 h; active compounds read low; actives 4.7% (n = 360,000); activity change, % at 57.5 µM; in the data active = activity change below about -50%; inconclusive = mostly about -30% to -49%; also: % is scaled to controls: 0 for no effect and ±100 for the full control effect
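THP-1 cells pretreated 1 hr with compounds (up to 57.5 uM final), then stimulated with LPS (250 ng/mL final) plus ATP (1.25 mM final); secreted IL-1B measured by AlphaLISA after 16 hr, decreased signal indicating inhibition.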
TGFb SMAD3 inh = TGF-b pathway inhibition. AID 588855. HepG2 CAGA-GFP TGF-b/SMAD3 reporter, GFP fluorescence, 18 h; TGF-beta stimulated, 500 pg/mL final. actives 1.2% (n = 410,000). Potency, µM (highest dose often 46.1 µM), for the others: top-dose activity, negative = inhibition, usual class: inhibitors; also: potency is read from the fitted curve at half-maximal effect; % is scaled to controls: 0 for no effect and ±100 for the full control effect; nearly all actives have a fitted effect of over 65% in size
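HEPG2 CAGA-GFP cells (1000/well, DMEM with 1% FBS) were pre-incubated 2 h at 37 degrees C, given compound by pin tool, then stimulated with TGF-beta at 500 pg/mL final for 18 h before per-cell GFP fluorescence imaging.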
TDP1 block = blocks human tyrosyl-DNA phosphodiesterase 1 | Q9NUW8 | recombinant TDP1, AlphaScreen DNA substrate cleavage | Potency, µM (highest dose often 130 µM), without a hit: top-dose activity change, negative = inhibition, usual class: inhibitors | actives 0.28% (n = 350,000) | AID 485290; also: potency is read from the fitted curve at half-maximal effect; % is scaled to controls: 0 for no effect and ±100 for the full control effect; nearly all actives have a fitted effect of over 40% in size
Target sequence (Q9NUW8 whole entry, looked up): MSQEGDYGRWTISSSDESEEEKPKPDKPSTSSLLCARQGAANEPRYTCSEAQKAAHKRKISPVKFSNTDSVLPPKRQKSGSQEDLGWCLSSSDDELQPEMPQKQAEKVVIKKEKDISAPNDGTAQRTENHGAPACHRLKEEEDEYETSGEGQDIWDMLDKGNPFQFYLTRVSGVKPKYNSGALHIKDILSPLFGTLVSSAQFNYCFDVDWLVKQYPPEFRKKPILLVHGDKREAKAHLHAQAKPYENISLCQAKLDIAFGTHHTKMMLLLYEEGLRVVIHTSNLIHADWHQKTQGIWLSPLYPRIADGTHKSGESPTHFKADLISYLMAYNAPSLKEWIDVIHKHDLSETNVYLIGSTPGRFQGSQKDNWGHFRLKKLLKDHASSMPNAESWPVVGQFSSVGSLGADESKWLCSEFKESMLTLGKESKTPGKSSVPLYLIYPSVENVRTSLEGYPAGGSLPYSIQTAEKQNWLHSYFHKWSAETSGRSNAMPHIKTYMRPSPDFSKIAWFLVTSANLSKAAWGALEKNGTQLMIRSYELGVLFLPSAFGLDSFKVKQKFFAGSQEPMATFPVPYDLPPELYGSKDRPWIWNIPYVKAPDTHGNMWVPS
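E. coli-derived human Tdp1, 1 nM final. Cpd preinc 15 min RT; substrate 15 nM final, 5 min RT; AS bead mix 10 ug/ml final, 10 min RT. Signal loss = tyrosine-FITC cleavage. No-enzyme wells = max signal.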
Active calls of the source: *; u = inconclusive; x = no result given; ! = not confirmed by another sample; [ ] = remark or other dose. Unless noted, calls follow the shape of the dose curve; as a rule, active = well fitted curve in the direction sought with a large enough effect; inconclusive = small, poorly fitted or top-dose-only effect, or another doubt; inactive = no such curve, though single readings can be large; an effect the other way counts as inactive or inconclusive.

SMILES | DT40 TDP1 CPT | HepG2 viability | TDP1 cell noCPT | IL-1B inflam inh | TGFb SMAD3 inh | TDP1 block
C[C@H](NC(=O)c1ccco1)C(=O)OCC(=O)N1CC(=O)Nc2ccccc21 | 3.5% | 2.3% | -4.6% | 2.5 | 19.5% | -2.6%
Nc1nonc1-n1nnc(C(=O)N/N=C/c2cccnc2)c1CSc1ccc(Cl)cc1 | 23.1µM* | -3.9% | u | 1.2 | -20.0% | 5.1%
OC(CN1CCCCC1)Cn1c2ccccc2c2cc(Br)ccc21 (configuration not stated) | 16.4µM* | -169.3% | 16.4µM* | -75.4* | 0.0% | x
Cc1ccc(C)c(S(=O)(=O)c2cn(Cc3ccccc3)c3cc(F)c(F)cc3c2=O)c1 | u | 8.9% | u | x | -4.8% | 6.4%
COc1cccc(CNC(=O)c2ccc3nc(N4CCCCC4)sc3c2)c1OC | u | -19.9% | u | x | -20.0% | -1.0%
CCOC(=O)c1c(C)[nH]c(-c2csc(C)n2)c1C | u | -6.8% | 13µM* | -15.5 | 4.1% | 8.1%
CCN(CCN(C)C)C(=O)C1CCN(S(=O)(=O)c2c(C)noc2/C=C/c2ccccc2F)CC1 | 2.91µM* | 15.8µM*! | 4.61µM* | -11.1 | u | 5.4%
Cc1c(Cl)c([N+](=O)[O-])nn1CCCC(=O)Nc1sc2c(c1C#N)CCC2 | -21.6% | -1.1% | -23.3% | 28.5 | -13.7% | 3.2%
COc1ccccc1N1CCN(c2nc(C)cc(C)c2C#N)CC1 | -12.9% | -14.6% | -24.8% | 4.3 | 2.1% | 0.3%
COc1cccc(Oc2nc3ncn(Cc4ccccc4)c3c(=O)n2C)c1 | -19.7% | -2.7% | -24.6% | 12.0 | 0.6% | 6.5%
CCN(C(=O)CN1C(=O)S/C(=C\C=C\c2ccccc2)C1=O)C1CCS(=O)(=O)C1 (configuration not stated) | 1.84µM* | -1.0% | 1.46µM* | -26.4 | 20.8% | -1.6%
CCCCNC(=O)c1nn(C)c2c1CSc1ccccc1-2 | 16.4µM* | -12.7% | u | x | -7.8% | 14.3%
Cc1n[nH]c(=S)n(/N=C/c2cccs2)c1=O | u | 10.8% | 6.51µM* | -6.1 | 30.9% | 7.1%
C=CCC[C@H](Cc1ccc(F)cc1)C(=O)OC[C@H](Cc1c[nH]c2ccccc12)NC(=O)[C@H](CC=C)CC(=O)N(CCO)Cc1ccccc1 | u | -26.5% | 25.9µM* | u | u | 2.7%
COC(=O)/C(C#N)=C/c1c(N2CCN(c3cccc(Cl)c3)CC2)nc2c(C)cccn2c1=O | u | 4.0% | u | 50.3 | 23.1% | x
CCOc1ccccc1NC(=O)CCSc1nc2n[nH]c(C)c2c(=N)n1-c1ccccc1Cl | u | -24.9% | u | 45.1 | 2.0% | 4.5%
C=CCOc1ccc(CN(C)CC(O)COc2ccc(CCC(C)=O)cc2)cc1 (configuration not stated) | u | -25.9% | 16.4µM* | -17.2 | -17.8% | 0.6%
O=c1cc(CSc2n[nH]c(-c3ccccc3)n2)[nH]c2ccccc12 | 25.9µM* | 1.3% | 25.9µM* | x | -17.3% | 0.0%
O=C(Nc1nnc([C@@H]2O[C@H](CO)[C@@H](O)[C@H]2O)s1)Nc1ccccc1C(F)(F)F | 6.4% | 6.7% | -21.6% | 9.1 | 3.9% | x
COc1cccc(C(=S)N2CCCC2)c1OC | -19.1% | 14.3% | -25.1% | 13.9 | -0.5% | 2.5%
O=C(NCc1ccc2c(c1)OCO2)c1cc2ccccc2oc1=O | 0.0% | 4.9% | -14.3% | 26.5 | 10.0% | 2.6%
COc1ccc(Cl)cc1NC(=O)Cn1cc(C(=O)c2ccc(C)cc2)c(=O)c2ccc(C)nc21 | u | -14.6% | 23.1µM* | x | -12.6% | -4.2%
COc1ccc(-c2csc(C(C)(O)c3ccc(F)c(F)c3)n2)cn1 (configuration not stated) | u | -21.4% | u | 12.2 | -23.2% | x
CCN(CC)S(=O)(=O)c1c(OC)cc(C)c(Cl)c1C | u | -0.4% | u | 24.7 | 0.4% | -3.6%
Cc1ccc(N(Cc2cccs2)C(=O)c2ccccc2Cl)cc1 | 13µM* | -10.2% | 18.4µM* | x | u | -0.5%
CC(NC(=O)CCN1C(=O)c2ccccc2C1=O)c1ccccc1 (configuration not stated) | -1.8% | -2.8% | -3.8% | -6.0 | 3.5% | 2.8%
COc1ccccc1-c1noc2c1C(=O)N(Cc1cn(-c3ccccc3)nn1)CC2 | -22.1% | -55.4% | u | 1.6 | -5.9% | x
